Measured values as given in PubChem BioAssay (NCI).
About 83,000 compounds went through this panel and 20% of them were active in at least one assay; those are over-represented in the sample as a whole.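 The test compound was applied at a single concentration to cells in 96-well plates for 48 hours, and percent growth was recorded.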 Values without a mark were called inactive. Active and inactive are the calls of the source.

Tested on: OVCAR-8 ovarian
Experiment: NCI-60 one-dose screen, 48 h (100 = growth as untreated, 0 = no growth, -100 = all killed)
Conditions: 10 µM unless noted
Protocol: Growth inhibition of the OVCAR-8 human tumor cell line is measured as a screen for anti-cancer activity. Cells are grown in 96 well plates and exposed to the test compound for 48 hours. Compounds are tested at a single concentration, which is 10^-5 M for most compounds. The reported endpoint is percent growth (GI% or GIPRCNT), where numbers from 0 - 100% represent growth inhibition, and numbers from -100% - 0 represent cell death. For example, a value of 40 represents 60% growth inhibition. A value of 0 means no net growth occurred over the course of the experiment. A value of -40 indicates 40% of cells at the beginning of the experiment died by the end of the experiment. A value of -100 means all cells are dead at the end of the experiment.
NCI-60 Human Tumor Cell Lines Screen was performed using the standard one-dose NCI protocol, which is described in more detail at https://dtp.cancer.gov/discovery_development/nci-60/default.htm.
Compounds with GIPRCNT values below 10 were considered active. Activity score was based on GIPRCNT using the following formula: […]
Score is 0 for GIPRCNT values of 100 or above, 50 for GIPRCNT values of 0, and 100 for GIPRCNT values of -100.

Structure (SMILES) | growth
C#C[C@]1(O)CC[C@H]2[C@@H]3CC=C4c5sc(Nc6cc(Cl)ccn6)nc5CC[C@]4(C)[C@H]3CC[C@@]21C | 48.7%
CN(C)CCn1c2ccc(N)cc2c2nc3ccccc3nc21 | 35.7%
c1ccc(-c2n(Cc3ccc4ccccc4c3)c3c4ccccc4c4ccccc4c3[n+]2Cc2ccc3ccccc3c2)cc1 | -69.1% (active)
CCN1C(=O)N(CC)C2SC(N/N=C/c3ccccc3)=NC21 (stereo not given) | 8.59% (active)
Nc1c(C(=O)c2ccccc2)sc2nc(-c3cnccn3)cc(-c3cccs3)c12 | 103%
c1cncc(-c2cn3nc(-c4c[nH]c5ccccc45)sc3n2)c1 | 52.2%
CN1CCN(c2nc(-c3cnc4ccccc4n3)cc3ccccc23)CC1 | 89.7%
CC1OC(O[C@@H]2C(O)C(CO)OC(O[C@H]3COC(O[C@H]4CC[C@]5(C)[C@H]6CC[C@]78OC[C@@]9(CC[C@](C)(C=O)C[C@H]97)[C@H](O)C[C@@]8(C)[C@]6(C)CC[C@H]5C4(C)C)[C@@H](OC4OC(CO)[C@@H](O)[C@@H](O)[C@@H]4O)[C@@H]3O)[C@H]2OC2OC[C@@H](O)[C@@H](O)[C@@H]2O)[C@@H](O)[C@@H](O)[C@H]1O (stereo not given in full) | 27.1%
CC(C)SC1=NC(=C(C(=N1)NC2=ClC=CC=C2)C#N)C3=CC=CC=C3 | 46.8%
C#C[C@]1(O)CC[C@H]2[C@@H]3CC=C4c5sc(Nc6cc(OC)ccc6OC)nc5CC[C@]4(C)[C@H]3CC[C@@]21C | 40.1%
CCOC(=O)c1nn(-c2ccc(C)cc2)c(=O)c2c(N)c(C#N)c(-c3ccc(OC)cc3)cc12 | 101%
CCOC(=O)/C(F)=C/C1CC1C1CCCCC1 (stereo not given) | 109%
Oc1ccc(-c2nnc(SCc3ccc(O)c4ncccc34)n2-c2ccccc2)cc1 | 10.1%
CSc1nccc(-c2c(-c3ccc(F)c(OCc4ccc(F)cc4)c3)nc3sccn23)n1 | 84.4%
Cc1nn(-c2ccc(Cl)cc2)c(C)c1N=Nc1ccc2oc(=O)ccc2c1 | 56.9%
COc1cc2cc(Oc3ccc(NC(=O)Nc4cccc(C(F)(F)F)c4)cc3)c(C)nc2cc1OCCN(C)C | 97.9%
COc1cccc(/C=C/C(=O)c2ccc(NC(=O)COc3cccc4cccnc34)cc2)c1 | 98.1%
O=C(CCCCCCN1CC(=O)N2[C@@H](c3ccccc3)c3[nH]c4ccccc4c3C[C@H]2C1=O)NO | 39.6%
CCOC(=O)c1c(NC(=O)c2ccc(F)cc2F)sc2c1CCC(=O)C2 | 96.9%
O=C1c2c(c3c4cc(O)ccc4oc3c3[nH]c4ccccc4c23)C(=O)N1O | 12.1%

Structure (SMILES) | growth
COc1cc(-c2noc(C[C@@H](NC(=O)OCc3ccccc3)C(C)C)n2)cc(OC)c1OC | 100%
Cc1cc(=O)n2nc(-c3cn(C)c4ccc(Cl)cc34)sc2n1 | 96.8%
CCNCCCn1c2c(c3cc(OC)c(OC)cc3c1=O)C(=O)c1cc(OC)cnc1-2 | 14.1%
O=C(NCCNc1cc(-c2cn(-c3ccccc3)nc2-c2cccc(O)c2)ccn1)Nc1ccc(Cl)c(C(F)(F)F)c1 | 74.1%
COc1ccc(C(=O)n2cc(C=O)c3ccccc32)cc1 | 96.4%
COc1ccc(OC)c([C@H]2c3[nH]c4ccccc4c3C[C@H]3C(=O)N(CCCCCCC(=O)NO)CC(=O)N23)c1 | 73.9%
COc1cc(OC)c(S(N)(=O)=O)cc1C(=O)/C=C/c1ccccc1 | 65.3%
COc1cc(CNC(=O)Cc2ccccc2[N+](=O)[O-])ccc1OCC(=O)NO | 101%
O=S(=O)(Nc1ccc(I)c(Cl)c1)c1ccc(-c2cnc(C3CC3)o2)cc1 | 38.9%
C#Cc1ccc(NC(=O)c2ccc(/C=C/C(=O)c3nccn3C)cc2)c(F)c1 | 21.4%
COc1cc(C2CC(c3ccc(Nc4nc(NCCO)nc(Nc5ccc(Cl)cc5)n4)cc3)=Nc3c(N)nc(N)nc3N2)cc(OC)c1OC (stereo not given) | 47.6%
N#C/C(=C\c1ccc(N2CCCCC2)cc1)C(=O)Nc1sc2c(c1C#N)CCC2 | 99.8%
Cc1cc(=O)n2nc(-c3c[nH]c4ccccc34)sc2n1 | 98.7%
CN1C(=O)/C(=C/C=C/c2ccco2)SC1=S | 71.1%
O=C(CN1C(=O)S/C(=C\c2ccccc2)C1=O)Nc1ccc(C(=O)/C=C/c2cc3ccccc3nc2Cl)cc1 | 81.9%
O=S(=O)(NCCCNc1nccc(-n2cnc3ccccc32)n1)c1ccc(F)cc1 | 62.5%
CN(C)C(=O)C1=NC(CO)C(=O)N(c2ccc(Cl)cc2)N1 (stereo not given) | 104%
CC(=O)c1ccc(NC(=O)COc2ccc(C3SCC(=O)N3c3ccc(Br)cc3)cc2)cc1 (stereo not given) | 97.5%
IP(CCCCCCCCCCSc1n(Cc2ccc3ccccc3c2)c(-c2ccccc2)c(-c2ccccc2)[n+]1Cc1ccc2ccccc2c1)(c1ccccc1)(c1ccccc1)c1ccccc1 | -50.3% (active)
CCOC(=O)C1=C(C)Nc2nc3ccccc3n2C1c1cccc(Br)c1 (stereo not given) | 96%
